This passage reports growth results from PubChem BioAssay (NCI).

Some test systems named below: EKVX NSCLC; SN12C renal; UO-31 renal; TK-10 renal; ACHN renal; CAKI-1 renal; A498 renal; CCRF-CEM leukemia; MOLT-4 leukemia; SR leukemia; RPMI-8226 leukemia; OVCAR-8 ovarian; OVCAR-5 ovarian; OVCAR-4 ovarian; IGROV1 ovarian; OVCAR-3 ovarian; HS 578T breast; T-47D breast; NCI/ADR-RES ovarian; SK-OV-3 ovarian.
What all share (experiment): NCI-60 one-dose screen, 48 h (100 = growth as untreated, 0 = no growth, -100 = all killed)
Holding throughout (conditions): 10 µM unless noted

Compounds without any hit were thinned out: in the full panel of roughly 83,000, 20% have a hit.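 Plates (96-well) were seeded with cells, treated with compound at one concentration, and incubated for 48 hours before percent growth was determined.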 A number with no mark means an inactive call. The source made the active and inactive calls. Rule for the calls: active = growth percent below 10; inactive = the rest.

Turning to `CCOC(=O)c1sc(N)c(C(=O)OCC)c1C`, the growth in the test on EKVX NSCLC is 25.9%; with SN12C renal, 54.9%; in the test with UO-31 renal it was 31.3%; with TK-10 renal, 41.1%; in the test on ACHN renal, 52.9%; in the test with CAKI-1 renal, 39.1%. Further, the growth with A498 renal was 13.4%; in the test on CCRF-CEM leukemia, 42%; in the test on MOLT-4 leukemia, 26.5%; in the test on SR leukemia it was 47.2%; in the test on RPMI-8226 leukemia it was 42.3%; with OVCAR-8 ovarian, 65.1%. The growth is 67.6% in the test on OVCAR-5 ovarian; 62% with OVCAR-4 ovarian; 56.9% with IGROV1 ovarian; 70.5% in the test on OVCAR-3 ovarian; 30.9% in the test with HS 578T breast; 7.83% (active) with T-47D breast.
Consider `COc1cc(-c2nc3ccc(-c4nnc(SCC(=O)Nc5ccc(C(C)=O)cc5)o4)cc3[nH]2)cc(OC)c1OC`, for which the growth with EKVX NSCLC is 94%; with SN12C renal, 92.8%; with UO-31 renal, 85.2%; with TK-10 renal, 121%; in the test with ACHN renal it was 98.9%; with CAKI-1 renal, 92.7%. The growth with A498 renal is 95.4%; in the test with CCRF-CEM leukemia, 104%; in the test with MOLT-4 leukemia, 110%; with SR leukemia, 96.5%; in the test on RPMI-8226 leukemia, 108%; with OVCAR-8 ovarian, 94.9%. In addition, the growth with OVCAR-5 ovarian was 99.9%; in the test with OVCAR-4 ovarian, 111%; in the test on IGROV1 ovarian, 99.3%; in the test on OVCAR-3 ovarian, 119%; with HS 578T breast, 103%; in the test on NCI/ADR-RES ovarian, 107%. Also, in the test on T-47D breast, the growth is 103%.
For the molecule `Cc1cc(=O)oc2cc(OCCCOc3ccc(/C=C/C(=O)Nc4ccc(Cl)cc4)cc3)ccc12`, the growth with EKVX NSCLC was 98.5%; in the test with SN12C renal, 84.4%; with UO-31 renal it was 61.5%; in the test on TK-10 renal it was 118%; in the test on ACHN renal, 45.3%; in the test on CAKI-1 renal it was 59.6%. Besides, the growth with A498 renal was 57.7%; with CCRF-CEM leukemia, 68.2%; with MOLT-4 leukemia it was 87.3%; in the test on SR leukemia it was 37.7%; with RPMI-8226 leukemia it was 70.7%; in the test on OVCAR-8 ovarian it was 67.1%. Also, the growth in the test on OVCAR-5 ovarian was 84%; in the test on OVCAR-4 ovarian it was 12.6%; in the test with SK-OV-3 ovarian, 90.4%; in the test on IGROV1 ovarian, 73.2%; in the test with HS 578T breast it was 46.2%; with NCI/ADR-RES ovarian, 56.6%. The growth in the test with T-47D breast was 47.2%.
As to `CC(=O)c1ccc(Nc2nc(SC(C)C)nc(-c3ccccc3)c2C#N)cc1`, the growth with EKVX NSCLC is 111%; with SN12C renal, 97%; with UO-31 renal, 82.1%; in the test with TK-10 renal it was 101%; with ACHN renal, 86.2%; with CAKI-1 renal, 88%. The growth in the test with A498 renal was 42.3%; in the test on CCRF-CEM leukemia, 96.1%; in the test with MOLT-4 leukemia, 96.4%; in the test with SR leukemia, 91.5%; with RPMI-8226 leukemia, 95%; in the test with OVCAR-8 ovarian, 95.7%. Also, the growth with OVCAR-5 ovarian was 100%; in the test on OVCAR-4 ovarian it was 94.9%; in the test with SK-OV-3 ovarian it was 103%; in the test with IGROV1 ovarian, 89.7%; with HS 578T breast, 90.6%; in the test on NCI/ADR-RES ovarian, 92%. In addition, in the test on T-47D breast, the growth is 81%.
As to `CC(C)(C)Nc1nc2c(OCCc3ccccc3)cccn2c1-c1cccc(F)c1`, the growth in the test with EKVX NSCLC is 5.55% (active); in the test on SN12C renal, 6.27% (active); in the test on UO-31 renal it was -11% (active); in the test with TK-10 renal it was -6.22% (active); with ACHN renal, 5.29% (active); with CAKI-1 renal, -11.5% (active). The growth was -18.9% (active) with A498 renal; 3.62% (active) in the test on CCRF-CEM leukemia; -0.489% (active) in the test on MOLT-4 leukemia; -0.873% (active) in the test on SR leukemia; -22.6% (active) with RPMI-8226 leukemia; 10.2% with OVCAR-8 ovarian. The growth with OVCAR-5 ovarian is 14.2%; in the test on OVCAR-4 ovarian, 19.2%; with IGROV1 ovarian it was 10.1%; in the test on OVCAR-3 ovarian, -0.703% (active); in the test on HS 578T breast, -4.86% (active); in the test with NCI/ADR-RES ovarian, 3.69% (active). For the same molecule, the growth in the test on T-47D breast was 5.21% (active).
Regarding `COc1cccc(-c2nn(-c3ccccc3)cc2-c2ccnc(N3CCN(C(=O)c4ccccc4)CC3)c2)c1`, the growth is 103% in the test with EKVX NSCLC; 87.6% with SN12C renal; 72.3% in the test on UO-31 renal; 127% in the test on TK-10 renal; 93% in the test on ACHN renal; 86.2% with CAKI-1 renal. In addition, the growth with A498 renal was 66.9%; in the test on CCRF-CEM leukemia, 52.9%; in the test on MOLT-4 leukemia, 43.8%; with SR leukemia, 27.5%; with RPMI-8226 leukemia, 47.7%; with OVCAR-8 ovarian, 56.4%. The growth is 112% with OVCAR-5 ovarian; 77.9% with OVCAR-4 ovarian; 76% in the test with IGROV1 ovarian; 100% in the test on HS 578T breast; 43.4% with NCI/ADR-RES ovarian; 50.3% with T-47D breast.
Take `Cc1ccc2c(n1)C(=O)C(Cl)=C(Nc1cccc(C(C)C)c1)C2=O`: the growth in the test on EKVX NSCLC was 65%; with SN12C renal, 31.9%; with UO-31 renal, 50.3%; in the test with TK-10 renal, 119%; in the test on ACHN renal it was 50.1%; with CAKI-1 renal, 75.3%. Also, the growth is 71.4% in the test with A498 renal; 14.8% with CCRF-CEM leukemia; 35.4% in the test with MOLT-4 leukemia; 24% in the test on SR leukemia; 2.88% (active) with RPMI-8226 leukemia; 57.2% in the test with OVCAR-8 ovarian. Further, the growth is 109% in the test on OVCAR-5 ovarian; 22.6% with OVCAR-4 ovarian; 22.1% in the test with IGROV1 ovarian; 3.53% (active) in the test on OVCAR-3 ovarian; 43.1% in the test on HS 578T breast; 3.43% (active) with T-47D breast.
Take `COc1ccc(Cc2nn(CC(=O)N/N=C/c3ccc(Cl)cc3)c(=O)c3c(C)noc23)cc1`: the growth was 88.8% with EKVX NSCLC; 66% with SN12C renal; 84.9% in the test on UO-31 renal; 95.5% in the test with TK-10 renal; 72.7% with ACHN renal; 80.8% in the test with CAKI-1 renal. Also, the growth in the test with A498 renal was 90.5%; in the test on CCRF-CEM leukemia, 74.8%; with MOLT-4 leukemia it was 89.7%; with SR leukemia it was 53.9%; in the test with RPMI-8226 leukemia, 87.4%; with OVCAR-8 ovarian it was 61.9%. Further, the growth with OVCAR-5 ovarian was 97.3%; in the test with OVCAR-4 ovarian it was 59.2%; in the test with IGROV1 ovarian, 82.1%; in the test with OVCAR-3 ovarian it was 107%; with HS 578T breast, 22.1%; with T-47D breast, 58.9%.
